35 compounds from PubChem BioAssay (NCI) can be followed below.

Structures are written as SMILES. Several values for one entry are separate records, joined by “and”; a condition that tells them apart may be missing. Equal entries are not always repeated. Compounds without any hit were thinned out: in the full panel of roughly 83,000, 20% have a hit.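 Single-concentration screen, 48 h exposure, 96-well plates. Endpoint: percent growth. Below 10 = active.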 A number with no mark means an inactive call. Activity calls are given as the source filed them.

This assay relates to MDA-MB-468 breast. In words: NCI-60 one-dose screen, 48 h (100 = growth as untreated, 0 = no growth, -100 = all killed). As to conditions: 10 µM unless noted.
With `COc1ccc(N=Nc2c(N)nn3c(-c4ccc(OC)c(OC)c4)ccnc23)cc1`, the growth was 80.2%.

On to `CC1=C(C)C(=O)C(NCCN2CCOCC2)=C(Br)C1=O`, for which the growth was -96.2% (active).

As to `COc1ccc(Nc2ncnc3sc4c(c23)CCN(Cc2ccccc2)C4)cc1`, the growth is 56.6%.

As for `CCCCCCCCCc1ccc(C(=O)Nc2cc(C)ccc2C(=O)OC)cc1`, the growth is 118%.

Consider `O=C(N/N=C/c1ccc(Cl)o1)c1[nH]c2ccc(Br)cc2c1-c1ccccc1`, for which the growth was -9.32% (active).

Regarding `O=C(N/N=C/c1occc1Br)c1[nH]c2ccc(Br)cc2c1-c1ccccc1`, the growth was -75.1% (active).

On to `c1n[nH]cc1-c1nc2ccc3cn[nH]c3c2c2c1CCCC2`, for which the growth was 78.5%.

In the case of `COc1ccc(-c2nc3ccc(-c4nnc(SCc5ccccc5)o4)cc3[nH]2)cc1`, the growth is -23.8% (active).

Turning to `Cc1ccc(C2CC(c3ccc(NC(=S)Nc4ccccc4)cc3)=NN2c2ccc(S(N)(=O)=O)cc2)cc1` (stereo not given), the growth is 9.79% (active).

As to `COc1ccc(C(=O)NNC(=O)CSc2nc3sc4c(c3c(=O)n2-c2ccc(Cl)cc2)CCCC4)cc1`, the growth is 88.3%.

On to `Cc1[nH]nc2ccc3nc(-c4cn[nH]c4C(F)(F)F)c4c(c3c12)CCCC4`, for which the growth is -45.6% (active).

For `CCC(=O)c1c2c(c3ccc4c5ccccc5ccc4n13)C(=O)c1ccccc1C2=O`, the growth was 88.6%.

For `Cn1cc(-c2cc3nc(-c4cn(C)c5ncc(Br)cc45)cc(N)n3n2)c2cc(F)ccc21`, the growth was -47.4% (active).

Take `COc1ccc(-c2cc(C(=O)OCc3ccc(Br)cc3)nn2-c2ccc(S(C)(=O)=O)cc2)cc1OC`: the growth was 64%.

`CCc1ccccc1-c1nc(CN[C@@H]2C[C@@H]3C[C@H]([C@H]2C)C3(C)C)c(C)o1`: the growth is -83.4% (active).

`O=C(CSc1nnc(-c2ccc(-c3nc4ccc(Cl)cc4[nH]3)cc2)o1)Nc1ccccc1`: the growth is 90.9%.

`CCCCCCCOc1ccc(S(=O)(=O)Nc2ccc(C)c(F)c2C(=O)O)cc1`: the growth was 72.8%.

On to `CCc1ccccc1NC(=O)N/C(N)=N/c1nc2ccccc2s1`, for which the growth was -21.2% (active).

Regarding `Cc1ccc(S(=O)(=O)N(CCn2ccnc2[N+](=O)[O-])CCn2ccnc2[N+](=O)[O-])cc1`, the growth is 96.4%.

For `O=C(c1ccc(Cl)cc1)C1[C@H](c2ccccc2Cl)[C@@H](c2ccccc2)NC12C(=O)Nc1ccccc12` (stereo not given in full), the growth was -44.8% (active).

On to `CS(=O)(=O)Nc1cccc(-n2cnc3cc(-c4ccc(O)cc4)ccc32)c1`, for which the growth was 6.92% (active).

`CC(C)(C)C(=O)c1c2c(c3ccc4c5ccccc5ccc4n13)C(=O)c1ccccc1C2=O`: the growth is 98.7%.

Turning to `COc1ccc(CCC2NCCc3c(Br)c4c(c(OC)c32)OCO4)cc1` (stereo not given), the growth was -18.1% (active).

In the case of `O=C(Nc1ccc(Br)cc1)Nc1ccc(-c2ccc3c(c2)NC(=O)/C3=C\c2ccc[nH]2)cc1`, the growth was -5% (active).

As for `O=C(Nc1nc2ccccc2s1)Nc1ccccc1Cl`, the growth is 97%.

For the compound `CN(C)c1nc(NCCNS(=O)(=O)c2ccc(C(=O)/C=C/c3ccc(Cl)cc3)cc2)nc(N2CCOCC2)n1`, the growth is -83.2% (active).

For the compound `COc1cncc(-c2ccc3ncnc(N4CCc5ccc(Cl)cc54)c3c2)c1`, the growth is -67.4% (active).

Take `CC(C)(C)c1ccc(OCc2nc3ccccc3n2-c2cccc(N)c2)cc1`: the growth was 69% and 96.4%.

Turning to `Cc1ccc(S(=O)(=O)Nc2ccc(-c3ccc4c(c3)NC(=O)/C4=C\c3ccc[nH]3)cc2)cc1`, the growth was -25.8% (active).

For `N#CC1=C(c2ccco2)Nc2c(c(-c3ccccc3)nn2-c2ccccc2)C12C(=O)Nc1ccc(Cl)cc12` (stereo not given), the growth is 42.3%.

`CCOc1ccccc1NC(=O)N/C(N)=N/c1nc2ccccc2s1`: the growth was -11.4% (active).

As to `CC[C@]12C=CCN3CC[C@@]4(c5ccc(OC)cc5N(C)[C@H]4[C@@](O)(C(=O)OC)[C@@H]1OC(=O)CCC[P+](c1ccc(OC)cc1)(c1ccc(OC)cc1)c1ccc(OC)cc1)[C@@H]32`, the growth is -92.1% (active).

With `COc1cc(C2CC(c3ccc(F)cc3)=Nc3c(N)nc(N)nc3N2)ccc1Oc1nc(Nc2ccc(F)cc2)nc(N(C)C)n1` (stereo not given), the growth is -17.8% (active).

Consider `COC(=O)c1c(C(=O)OC)c2ccc3c4ccccc4ccc3n2c1C(=O)OC`, for which the growth was 89.6%.

Regarding `C[C@@H]1CN(c2ccc3ncc(C#Cc4cncc(C(=O)Nc5ccc(CN6CCN(C)CC6)c(C(F)(F)F)c5)c4)n3n2)C[C@@H](C)O1`, the growth is -95.1% (active).
